# Laboratory results as given in publication PMC7862700, “An all-to-all approach to the identification of sequence-specific readers for epigenetic DNA modifications on cytosine”.
# Columns and labels:
# Assay in all cases: DAPPL (digital affinity profiling via proximity ligation, sequencing); 10 mM Tris-HCl pH 7.5, 50 mM NaCl, 1 mM DTT, 4% glycerol, room temperature, 30 min; GST-TFs on glutathione beads, 16-mer random dsDNA library, 0.1% formaldehyde crosslink after washing; high values mean tight binding
# FEV = target: T1, FEV (Homo sapiens, UniProt Q99581 1-238); settings: protein: recombinant; tags: N-terminal GST; dsDNA, one strand shown
# T1 sequence: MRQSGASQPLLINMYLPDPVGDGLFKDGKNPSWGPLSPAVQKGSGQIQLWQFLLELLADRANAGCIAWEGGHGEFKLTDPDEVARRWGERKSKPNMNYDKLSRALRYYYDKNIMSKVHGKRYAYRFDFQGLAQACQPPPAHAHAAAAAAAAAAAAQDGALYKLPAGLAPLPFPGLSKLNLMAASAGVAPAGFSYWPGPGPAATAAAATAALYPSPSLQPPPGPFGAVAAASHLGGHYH
# Summary of the method: (§1)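 Human transcription factors were made in yeast as GST fusions, captured on glutathione beads and barcoded with DNA. With a tag-only sample included, the pool was incubated with 200 nmole of a random double-stranded 16-mer DNA library in Tris/NaCl/DTT/glycerol buffer at room temperature for 30 min, then crosslinked with 0.1% formaldehyde after washing, ligated by proximity, amplified and sequenced. For binding signal, each hexamer's read frequency for a factor is divided by its frequency for the tag-only sample.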
# ETV5 = ETV5 (Homo sapiens, UniProt P41161 1-510); settings: protein: recombinant; tags: N-terminal GST; dsDNA, one strand shown
# Summary of the method: as §1
# HSF1 = HSF1 (Homo sapiens, UniProt Q00613 1-529); settings: protein: recombinant; tags: N-terminal GST; chain copies: 3; dsDNA, one strand shown
# Summary of the method: as §1
# SPIC = target: T2, SPIC (Homo sapiens, UniProt Q8N5J4 1-248); settings: protein: recombinant; tags: N-terminal GST; dsDNA, one strand shown
# T2 sequence: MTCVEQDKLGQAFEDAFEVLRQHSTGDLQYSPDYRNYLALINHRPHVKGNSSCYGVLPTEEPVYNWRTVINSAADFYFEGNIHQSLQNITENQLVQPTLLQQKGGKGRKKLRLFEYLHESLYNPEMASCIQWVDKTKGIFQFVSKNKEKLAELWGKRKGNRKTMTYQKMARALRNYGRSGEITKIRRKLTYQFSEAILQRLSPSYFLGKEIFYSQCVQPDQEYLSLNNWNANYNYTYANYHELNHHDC
# Summary of the method: as §1
# ELF4 = ELF4 (Homo sapiens, UniProt Q99607 1-663); settings: protein: recombinant; tags: N-terminal GST; dsDNA, one strand shown
# Summary of the method: as §1
# ELK4 = target: T3, ELK4 (Homo sapiens, UniProt P28324-2 1-405); settings: protein: recombinant; tags: N-terminal GST; dsDNA, one strand shown
# T3 sequence: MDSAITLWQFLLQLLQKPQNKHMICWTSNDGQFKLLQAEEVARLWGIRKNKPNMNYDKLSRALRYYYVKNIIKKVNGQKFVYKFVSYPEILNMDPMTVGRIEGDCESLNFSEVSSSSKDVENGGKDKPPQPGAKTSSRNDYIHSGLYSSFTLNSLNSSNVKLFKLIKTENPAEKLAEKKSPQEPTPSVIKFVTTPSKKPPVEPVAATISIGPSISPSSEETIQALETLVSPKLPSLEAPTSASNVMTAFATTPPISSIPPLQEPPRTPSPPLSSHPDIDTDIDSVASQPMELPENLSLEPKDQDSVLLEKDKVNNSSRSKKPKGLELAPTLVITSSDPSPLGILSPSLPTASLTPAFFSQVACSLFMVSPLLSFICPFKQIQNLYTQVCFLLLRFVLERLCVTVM
# Summary of the method: as §1
# ETV2 = target: T4, ETV2 (Homo sapiens, UniProt O00321 1-342); settings: protein: recombinant; tags: N-terminal GST; dsDNA, one strand shown
# T4 sequence: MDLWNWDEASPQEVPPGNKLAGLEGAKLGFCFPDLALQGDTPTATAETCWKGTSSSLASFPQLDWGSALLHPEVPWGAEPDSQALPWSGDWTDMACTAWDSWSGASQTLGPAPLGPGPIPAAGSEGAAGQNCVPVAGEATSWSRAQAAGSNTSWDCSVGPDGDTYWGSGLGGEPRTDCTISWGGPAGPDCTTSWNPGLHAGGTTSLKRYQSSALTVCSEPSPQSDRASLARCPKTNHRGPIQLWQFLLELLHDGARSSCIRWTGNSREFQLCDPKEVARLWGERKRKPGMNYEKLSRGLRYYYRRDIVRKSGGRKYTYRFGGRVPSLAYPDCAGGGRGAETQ
# Summary of the method: as §1
# ELF3 = target: T5, ELF3 (Homo sapiens, UniProt P78545 1-371); settings: protein: recombinant; tags: N-terminal GST; dsDNA, one strand shown
# T5 sequence: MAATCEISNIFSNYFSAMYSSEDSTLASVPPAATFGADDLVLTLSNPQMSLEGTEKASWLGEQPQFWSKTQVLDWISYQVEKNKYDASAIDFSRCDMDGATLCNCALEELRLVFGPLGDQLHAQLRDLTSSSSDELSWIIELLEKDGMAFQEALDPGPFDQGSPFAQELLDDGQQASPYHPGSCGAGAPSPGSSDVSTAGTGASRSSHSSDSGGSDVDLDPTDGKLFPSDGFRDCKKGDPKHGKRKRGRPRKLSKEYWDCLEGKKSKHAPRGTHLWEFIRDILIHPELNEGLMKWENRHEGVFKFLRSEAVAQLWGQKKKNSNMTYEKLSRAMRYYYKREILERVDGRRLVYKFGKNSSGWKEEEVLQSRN
# Summary of the method: as §1
# CRX = CRX (Homo sapiens, UniProt O43186 1-299); settings: protein: recombinant; tags: N-terminal GST; dsDNA, one strand shown
# Summary of the method: as §1
# ETV1 = ETV1 (Homo sapiens, UniProt P50549 1-477); settings: protein: recombinant; tags: N-terminal GST; dsDNA, one strand shown
# Summary of the method: as §1
# ERF = target: T6, ERF (Homo sapiens, UniProt P50548 1-548); settings: protein: recombinant; tags: N-terminal GST; dsDNA, one strand shown
# T6 sequence: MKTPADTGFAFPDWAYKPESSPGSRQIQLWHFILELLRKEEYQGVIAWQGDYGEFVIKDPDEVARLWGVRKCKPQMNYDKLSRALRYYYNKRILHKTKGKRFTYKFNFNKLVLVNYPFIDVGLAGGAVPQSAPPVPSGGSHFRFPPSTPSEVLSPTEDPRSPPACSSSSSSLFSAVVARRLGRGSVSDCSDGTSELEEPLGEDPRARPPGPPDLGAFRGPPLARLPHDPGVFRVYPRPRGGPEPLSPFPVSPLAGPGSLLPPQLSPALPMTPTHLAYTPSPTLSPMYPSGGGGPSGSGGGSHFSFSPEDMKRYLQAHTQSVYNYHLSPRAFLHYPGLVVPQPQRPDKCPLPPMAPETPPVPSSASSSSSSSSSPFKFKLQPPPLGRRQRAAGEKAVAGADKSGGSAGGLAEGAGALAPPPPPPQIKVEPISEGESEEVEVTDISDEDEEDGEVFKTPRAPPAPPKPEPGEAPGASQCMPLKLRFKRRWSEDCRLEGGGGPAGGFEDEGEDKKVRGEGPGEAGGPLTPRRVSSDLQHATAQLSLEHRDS
# Summary of the method: as §1
# ETV3L = target: T7, ETV3L (Homo sapiens, UniProt Q6ZN32 1-361); settings: protein: recombinant; tags: N-terminal GST; dsDNA, one strand shown
# T7 sequence: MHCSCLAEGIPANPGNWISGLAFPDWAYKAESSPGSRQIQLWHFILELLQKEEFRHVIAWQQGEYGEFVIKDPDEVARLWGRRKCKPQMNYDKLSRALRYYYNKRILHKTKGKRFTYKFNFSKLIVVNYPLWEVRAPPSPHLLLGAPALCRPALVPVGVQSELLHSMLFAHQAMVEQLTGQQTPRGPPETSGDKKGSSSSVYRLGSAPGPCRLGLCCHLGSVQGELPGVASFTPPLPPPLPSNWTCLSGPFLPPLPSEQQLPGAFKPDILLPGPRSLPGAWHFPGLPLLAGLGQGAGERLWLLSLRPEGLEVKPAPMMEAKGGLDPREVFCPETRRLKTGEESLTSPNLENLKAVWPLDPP
# Summary of the method: as §1
# ETS2 = target: T8, ETS2 (Homo sapiens, UniProt P15036 1-469); settings: protein: recombinant; tags: N-terminal GST; dsDNA, one strand shown
# T8 sequence: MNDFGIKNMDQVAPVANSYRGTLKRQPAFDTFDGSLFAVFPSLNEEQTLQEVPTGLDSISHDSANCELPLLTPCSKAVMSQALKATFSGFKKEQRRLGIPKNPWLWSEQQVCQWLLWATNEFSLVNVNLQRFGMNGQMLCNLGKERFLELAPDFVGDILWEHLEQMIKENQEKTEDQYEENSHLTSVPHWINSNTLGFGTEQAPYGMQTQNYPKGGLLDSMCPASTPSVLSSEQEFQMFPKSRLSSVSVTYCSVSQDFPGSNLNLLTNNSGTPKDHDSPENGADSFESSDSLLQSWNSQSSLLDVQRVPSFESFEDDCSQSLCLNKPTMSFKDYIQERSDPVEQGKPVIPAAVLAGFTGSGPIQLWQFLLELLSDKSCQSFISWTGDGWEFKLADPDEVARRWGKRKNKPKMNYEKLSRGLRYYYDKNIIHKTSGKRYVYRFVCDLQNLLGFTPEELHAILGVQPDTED
# Summary of the method: as §1
# SPDEF = target: T9, SPDEF (Homo sapiens, UniProt O95238 1-335); settings: protein: recombinant; tags: N-terminal GST; dsDNA, one strand shown
# T9 sequence: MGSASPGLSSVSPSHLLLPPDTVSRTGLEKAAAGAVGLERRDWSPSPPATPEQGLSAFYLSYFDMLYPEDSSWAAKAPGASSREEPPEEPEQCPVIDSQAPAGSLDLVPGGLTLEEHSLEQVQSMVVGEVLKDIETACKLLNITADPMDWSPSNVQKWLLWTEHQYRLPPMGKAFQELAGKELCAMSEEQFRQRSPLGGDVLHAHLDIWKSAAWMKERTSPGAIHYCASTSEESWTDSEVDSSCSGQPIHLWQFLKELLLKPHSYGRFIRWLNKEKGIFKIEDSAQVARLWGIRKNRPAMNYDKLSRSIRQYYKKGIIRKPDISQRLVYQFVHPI
# Summary of the method: as §1
# ETV7 = target: T10, ETV7 (Homo sapiens, UniProt Q9Y603 1-341); settings: protein: recombinant; tags: N-terminal GST; dsDNA, one strand shown
# T10 sequence: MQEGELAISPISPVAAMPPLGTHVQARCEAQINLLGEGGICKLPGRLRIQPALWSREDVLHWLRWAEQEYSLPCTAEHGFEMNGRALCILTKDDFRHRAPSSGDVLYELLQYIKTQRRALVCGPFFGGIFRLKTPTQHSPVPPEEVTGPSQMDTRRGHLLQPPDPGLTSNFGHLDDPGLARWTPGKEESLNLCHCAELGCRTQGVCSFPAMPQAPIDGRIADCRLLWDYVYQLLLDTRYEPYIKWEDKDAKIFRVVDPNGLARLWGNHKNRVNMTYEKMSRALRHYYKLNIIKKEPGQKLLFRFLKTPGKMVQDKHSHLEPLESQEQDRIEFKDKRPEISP
# Summary of the method: as §1
# ELF5 = target: T11, ELF5 (Homo sapiens, UniProt Q9UKW6-2 1-255); settings: protein: recombinant; tags: N-terminal GST; dsDNA, one strand shown
# T11 sequence: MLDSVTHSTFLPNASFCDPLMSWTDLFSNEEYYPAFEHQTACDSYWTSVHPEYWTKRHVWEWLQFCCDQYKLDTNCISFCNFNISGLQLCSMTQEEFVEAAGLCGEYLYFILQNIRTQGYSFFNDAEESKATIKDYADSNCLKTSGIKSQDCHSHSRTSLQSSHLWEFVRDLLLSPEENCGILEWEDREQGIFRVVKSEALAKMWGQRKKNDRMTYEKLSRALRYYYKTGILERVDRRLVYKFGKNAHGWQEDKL
# Summary of the method: as §1
# ETV3 = target: T12, ETV3 (Homo sapiens, UniProt P41162-2 1-143); settings: protein: recombinant; tags: N-terminal GST; dsDNA, one strand shown
# T12 sequence: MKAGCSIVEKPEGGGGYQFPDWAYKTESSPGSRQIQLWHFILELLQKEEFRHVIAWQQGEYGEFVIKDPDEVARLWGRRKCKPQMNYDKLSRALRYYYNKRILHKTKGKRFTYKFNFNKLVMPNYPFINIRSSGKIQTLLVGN
# Summary of the method: as §1
# ETV6 = ETV6 (Homo sapiens, UniProt P41212 1-452); settings: protein: recombinant; tags: N-terminal GST; dsDNA, one strand shown
# Summary of the method: as §1
# ETV1, sequence (P50549 whole entry): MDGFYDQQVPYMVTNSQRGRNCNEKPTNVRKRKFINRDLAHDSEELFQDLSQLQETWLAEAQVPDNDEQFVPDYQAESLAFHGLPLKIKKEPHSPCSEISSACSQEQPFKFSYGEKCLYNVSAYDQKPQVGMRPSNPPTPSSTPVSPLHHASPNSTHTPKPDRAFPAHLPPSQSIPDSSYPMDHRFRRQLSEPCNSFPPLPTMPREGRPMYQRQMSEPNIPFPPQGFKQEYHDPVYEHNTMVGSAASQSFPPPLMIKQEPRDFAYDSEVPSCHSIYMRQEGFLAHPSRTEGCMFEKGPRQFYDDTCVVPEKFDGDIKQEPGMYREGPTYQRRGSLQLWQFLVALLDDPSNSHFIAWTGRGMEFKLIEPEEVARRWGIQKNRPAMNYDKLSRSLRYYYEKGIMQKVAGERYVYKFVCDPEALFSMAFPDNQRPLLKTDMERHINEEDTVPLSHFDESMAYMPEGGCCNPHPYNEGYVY
# ETV5, sequence (P41161 whole entry): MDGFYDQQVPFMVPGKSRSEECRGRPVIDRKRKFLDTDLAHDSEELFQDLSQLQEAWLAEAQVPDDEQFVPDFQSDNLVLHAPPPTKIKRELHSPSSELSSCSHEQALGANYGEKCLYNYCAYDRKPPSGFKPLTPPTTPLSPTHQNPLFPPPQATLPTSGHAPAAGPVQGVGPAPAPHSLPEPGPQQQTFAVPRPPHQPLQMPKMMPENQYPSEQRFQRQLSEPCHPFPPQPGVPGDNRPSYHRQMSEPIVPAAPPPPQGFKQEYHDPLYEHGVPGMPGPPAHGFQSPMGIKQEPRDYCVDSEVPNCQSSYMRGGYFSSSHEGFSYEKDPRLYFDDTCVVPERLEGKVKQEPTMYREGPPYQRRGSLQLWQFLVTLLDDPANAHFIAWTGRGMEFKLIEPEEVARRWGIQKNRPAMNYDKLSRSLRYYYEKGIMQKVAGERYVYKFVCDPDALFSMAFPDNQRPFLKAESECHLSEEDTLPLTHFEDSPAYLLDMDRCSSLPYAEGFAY
# HSF1, sequence (Q00613 whole entry): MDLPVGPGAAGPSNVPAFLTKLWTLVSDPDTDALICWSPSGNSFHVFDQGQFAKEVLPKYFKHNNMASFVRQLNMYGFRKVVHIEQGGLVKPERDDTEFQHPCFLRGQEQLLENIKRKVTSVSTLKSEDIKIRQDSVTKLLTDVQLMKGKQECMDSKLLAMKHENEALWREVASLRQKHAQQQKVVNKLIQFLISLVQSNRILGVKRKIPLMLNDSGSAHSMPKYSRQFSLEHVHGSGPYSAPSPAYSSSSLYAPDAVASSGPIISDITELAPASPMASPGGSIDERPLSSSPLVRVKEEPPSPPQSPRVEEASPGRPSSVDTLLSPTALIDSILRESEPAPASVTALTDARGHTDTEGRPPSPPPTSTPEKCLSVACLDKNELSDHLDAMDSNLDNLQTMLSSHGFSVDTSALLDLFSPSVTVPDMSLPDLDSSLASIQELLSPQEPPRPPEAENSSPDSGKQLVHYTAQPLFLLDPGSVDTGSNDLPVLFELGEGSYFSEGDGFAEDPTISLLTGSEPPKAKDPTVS
# CRX, sequence (O43186 whole entry): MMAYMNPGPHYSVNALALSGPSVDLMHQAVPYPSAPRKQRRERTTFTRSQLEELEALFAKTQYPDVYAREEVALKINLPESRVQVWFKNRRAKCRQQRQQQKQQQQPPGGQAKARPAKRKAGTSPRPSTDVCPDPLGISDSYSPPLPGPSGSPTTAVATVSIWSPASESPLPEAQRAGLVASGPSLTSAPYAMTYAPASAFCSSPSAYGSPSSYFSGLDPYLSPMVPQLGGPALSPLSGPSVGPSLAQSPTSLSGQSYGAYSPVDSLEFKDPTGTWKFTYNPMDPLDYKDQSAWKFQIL
# ELF4, sequence (Q99607 whole entry): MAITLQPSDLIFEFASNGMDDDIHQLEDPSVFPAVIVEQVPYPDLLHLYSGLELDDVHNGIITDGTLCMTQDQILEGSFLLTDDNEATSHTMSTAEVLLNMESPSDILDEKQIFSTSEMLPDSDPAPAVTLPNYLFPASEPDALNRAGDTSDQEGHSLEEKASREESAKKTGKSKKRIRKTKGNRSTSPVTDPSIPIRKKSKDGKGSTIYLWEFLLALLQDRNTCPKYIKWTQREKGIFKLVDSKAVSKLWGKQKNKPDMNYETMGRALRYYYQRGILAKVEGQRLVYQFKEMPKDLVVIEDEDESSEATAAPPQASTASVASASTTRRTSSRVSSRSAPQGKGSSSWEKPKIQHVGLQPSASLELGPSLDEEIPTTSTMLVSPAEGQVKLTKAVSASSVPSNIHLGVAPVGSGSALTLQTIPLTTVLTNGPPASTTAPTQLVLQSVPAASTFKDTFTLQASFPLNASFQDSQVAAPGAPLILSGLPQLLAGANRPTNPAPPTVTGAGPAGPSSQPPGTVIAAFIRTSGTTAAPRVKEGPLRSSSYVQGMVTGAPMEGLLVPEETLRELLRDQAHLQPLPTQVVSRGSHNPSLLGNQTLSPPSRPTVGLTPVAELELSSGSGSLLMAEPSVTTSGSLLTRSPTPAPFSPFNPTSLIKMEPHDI
# ETV6, sequence (P41212 whole entry): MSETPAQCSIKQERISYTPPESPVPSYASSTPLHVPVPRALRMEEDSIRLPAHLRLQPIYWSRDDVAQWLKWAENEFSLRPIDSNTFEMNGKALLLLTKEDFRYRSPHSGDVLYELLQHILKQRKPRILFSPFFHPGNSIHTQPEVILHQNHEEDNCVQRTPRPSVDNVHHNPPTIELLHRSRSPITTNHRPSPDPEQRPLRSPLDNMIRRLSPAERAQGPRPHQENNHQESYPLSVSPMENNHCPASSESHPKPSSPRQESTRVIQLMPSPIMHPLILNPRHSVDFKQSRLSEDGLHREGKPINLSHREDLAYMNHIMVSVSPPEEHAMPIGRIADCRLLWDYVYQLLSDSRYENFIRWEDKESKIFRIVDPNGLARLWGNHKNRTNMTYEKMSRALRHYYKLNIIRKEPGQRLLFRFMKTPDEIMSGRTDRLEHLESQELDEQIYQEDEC
sequence,measurement,setting,value
TATTAC,binding signal,FEV,"1.16 fold enrichment (6-mer frequency, TF over GST control)"
same,binding signal,ETV5,"1.28 fold enrichment (6-mer frequency, TF over GST control)"
same,binding signal,HSF1,"1.33 fold enrichment (6-mer frequency, TF over GST control)"
same,binding signal,SPIC,"1.24 fold enrichment (6-mer frequency, TF over GST control)"
same,binding signal,ELF4,"1.2 fold enrichment (6-mer frequency, TF over GST control)"
same,binding signal,ELK4,"1.31 fold enrichment (6-mer frequency, TF over GST control)"
same,binding signal,ETV2,"1.27 fold enrichment (6-mer frequency, TF over GST control)"
same,binding signal,ELF3,"1.16 fold enrichment (6-mer frequency, TF over GST control)"
same,binding signal,CRX,"1.79 fold enrichment (6-mer frequency, TF over GST control)"
same,binding signal,ETV1,"1.27 fold enrichment (6-mer frequency, TF over GST control)"
same,binding signal,ERF,"1.22 fold enrichment (6-mer frequency, TF over GST control)"
same,binding signal,ETV3L,"1.2 fold enrichment (6-mer frequency, TF over GST control)"
same,binding signal,ETS2,"1.18 fold enrichment (6-mer frequency, TF over GST control)"
same,binding signal,SPDEF,"1.23 fold enrichment (6-mer frequency, TF over GST control)"
same,binding signal,ETV7,"1.16 fold enrichment (6-mer frequency, TF over GST control)"
same,binding signal,ELF5,"1.16 fold enrichment (6-mer frequency, TF over GST control)"
same,binding signal,ETV3,"1.24 fold enrichment (6-mer frequency, TF over GST control)"
same,binding signal,ETV6,"1.28 fold enrichment (6-mer frequency, TF over GST control)"
